IMPase Li inh: cell-permeable IMPase inhibitors with lithium potentiation. AID 1457. hit rate 0.35% among 210,000. CHO-M1 cells, IP1 TR-FRET (IP-One), carbachol + lithium. Potency, µM (top dose mostly 59.4 µM), most hits filed as inhibitors; active = well fitted curve in the direction sought with a large enough effect; inconclusive = small, poorly fitted or top-dose-only effect, or another doubt; inactive = no such curve, though single readings can be large; an effect the other way counts as inactive or inconclusive;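 also: IP1 builds up when IMPase is blocked and the TR-FRET signal falls; nearly all actives have a fitted effect of over 50% in size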
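CHO cells stably expressing M1 receptor (2000/well) were cultured 16–30 h, then exposed to compounds with a small lithium addition for 30 min at 37C. IP1 was measured by TR-FRET competition; AC50 from Hill fits.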
PNC assembly inh: inhibitors of perinucleolar compartment assembly; PC3M PTB-GFP, PNC prevalence imaging, 16 h; hits give low values; activity change (PNC), negative = inhibition, % at 10 µM; hit rate 3.1% among 140,000; AID 2417;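 active = readout at or below -70, meaning at least 70% loss of cells showing the perinucleolar compartment, a nuclear body marking cancer cells; inconclusive = readout between -30 and a set limit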
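Compounds are pinned in duplicate onto adhered PC3M cells stably expressing GFP-tagged PTB and incubated 16 h at 37 C. Cells are then fixed, nuclei stained with Hoechst, and PNC-positive cells counted.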
NPSR antagonist: neuropeptide S receptor (human) antagonism, cAMP; Q6W5P4; hit rate 1% among 220,000; AID 1461; CHO-NPSR cells, cAMP TR-FRET, antagonist mode; Potency, µM (titrated, usually from 38.3 µM), usual class: inhibitors; active = well fitted curve in the direction sought with a large enough effect; inconclusive = small, poorly fitted or top-dose-only effect, or another doubt; inactive = no such curve, though single readings can be large; an effect the other way counts as inactive or inconclusive; also: nearly all actives have a fitted effect of over 50% in size
ALDH1A1 inh: blocks purified human ALDH1A1 activity; P00352; Purified ALDH1A1, NADH fluorescence, propionaldehyde substrate; Potency, µM (titrated, usually from 75.3 µM), usual class: inhibitors; hit rate 7.3% among 220,000; AID 1030
Target sequence (P00352 whole entry, looked up): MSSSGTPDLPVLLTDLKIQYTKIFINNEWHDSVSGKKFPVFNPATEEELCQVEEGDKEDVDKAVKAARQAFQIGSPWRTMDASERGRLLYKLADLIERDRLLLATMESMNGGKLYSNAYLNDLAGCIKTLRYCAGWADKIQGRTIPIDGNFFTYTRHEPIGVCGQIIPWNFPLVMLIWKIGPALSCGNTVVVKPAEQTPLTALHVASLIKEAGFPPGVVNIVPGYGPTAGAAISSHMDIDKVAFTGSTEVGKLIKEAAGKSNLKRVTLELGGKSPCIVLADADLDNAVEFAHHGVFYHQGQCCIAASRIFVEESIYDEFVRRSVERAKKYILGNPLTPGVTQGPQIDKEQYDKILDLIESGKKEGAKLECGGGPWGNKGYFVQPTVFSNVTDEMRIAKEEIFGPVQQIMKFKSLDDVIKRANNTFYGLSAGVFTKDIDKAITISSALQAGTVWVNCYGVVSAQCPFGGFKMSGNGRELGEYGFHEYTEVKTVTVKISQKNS
HPGD block: blocks human HPGD enzyme activity; purified HPGD, NADH fluorescence kinetic, PGE2 substrate; Potency, µM, most hits filed as inhibitors; AID 894; hit rate 4.3% among 150,000
Target sequence (P15428 whole entry, looked up): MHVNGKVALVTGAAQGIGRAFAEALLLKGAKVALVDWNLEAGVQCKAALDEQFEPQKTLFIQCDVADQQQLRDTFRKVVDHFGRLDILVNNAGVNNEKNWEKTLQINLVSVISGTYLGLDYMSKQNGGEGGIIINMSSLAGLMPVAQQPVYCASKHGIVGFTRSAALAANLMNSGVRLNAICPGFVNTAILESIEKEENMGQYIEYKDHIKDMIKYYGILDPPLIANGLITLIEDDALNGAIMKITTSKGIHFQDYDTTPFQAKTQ
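NADH formation kinetics: reaction with 30 uM PGE2 and 1 mM NAD+ (final), 20 nM enzyme, Tris-HCl pH 8 with Tween 20, after 15 min compound preincubation at room temperature. Fluorescence change, last versus first of five reads.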
IMPase cell inh: cell-permeable inhibitors of inositol monophosphatase (IMPase). CHO-M1 cells, IP1 accumulation, HTRF TR-FRET ratio. inhibition (IP1 accumulation), % at 46.1 µM. 120,000 tested, under 10 active. AID 901; active = well fitted curve in the direction sought with a large enough effect in the signal ratio, not every such curve was filed as active; inconclusive = small, poorly fitted or top-dose-only effect, or a change in a side signal; inactive = no such curve, though single readings can be large or run the other way; the % refers to the signal ratio;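 also: cells stimulated with carbachol in lithium chloride buffer; higher means more IMPase inhibition seen as more IP1 and lower FRET ratio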
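Cellular IMPase inhibition is scored as a rise in cytosolic IP1, detected by competitive TR-FRET between d2-labelled IP1 and a europium anti-IP1 antibody. M1-expressing CHO cells were stimulated with carbachol for 30 min at 37C, with lithium (50 mM LiCl) present in the buffer.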
A number is an active result; n = inactive; u = inconclusive; x = no result given; ! = not active in a repeat; [ ] = dose if it differs, or a comment. Shown are actives, neighbours in structure and some others; about 11% of the full set was active somewhere. Unless noted, calls follow the shape of the dose curve; as a rule, active = well fitted inhibition curve with a large enough effect (not every such curve was filed as active); inconclusive = small, poorly fitted or top-dose-only effect, or another doubt; inactive = no such curve, though single readings can be large or run the other way.

SMILES | IMPase Li inh | PNC assembly inh | NPSR antagonist | ALDH1A1 inh | HPGD block | IMPase cell inh
O=C(Cn1nc2ccccc2n1)N/N=C/c1cc(Cl)cc([N+](=O)[O-])c1O | n | x | n | 14µM | x | x
CC1(C)CN(c2ccccc2)N(Cc2ccc(F)cc2)C1=O | n | n | n | n | n | n
CCC1=NN2C(=N)/C(=C\c3cccn3-c3ccc(Br)cc3)C(=O)N=C2S1 | n | x | n | u | x | x
Fc1cccc(NC(=S)N2CCCC2)c1 | n | n | n | n | n | x
CNc1nc(-c2ccc3c(c2)CCN3C(=O)c2ccccc2F)cs1 | n | x | n | 25.1µM | x | x
O=C(COC(=O)c1ccc(O)cc1)NCCCc1ccccc1 | n | x | n | n | x | x
C=CCSC(=C(C#N)C#N)c1cc2c([nH]1)CCCC2 | n | n | 12.6µM | u | n | n
OCCNCCOCCOc1ccccc1-c1ccccc1 | n | n | n | u | n | x
O=C(O)/C=C\C(=O)Nc1ccccc1C#Cc1ccc(Br)cc1 | n | u | 13µM | u | n | n
COC(=O)c1[nH]c2cccc(OC)c2c1NC(=O)CCN1CC(C)CC(C)C1 (stereo not drawn) | n | u | n | u | u | n
CCCCCC(=O)Nc1sc(C)c(C)c1C#N | n | u | n | 10µM | 25µM | x
Cc1ccc(C)c(NC(=O)CN(C)S(=O)(=O)c2ccc(F)cc2)c1 | n | u | n | n | n | n
CCOc1ccc(N2C(=O)/C(=C\c3ccc(O)c(OC)c3)S(=O)(=O)C2c2cccc([N+](=O)[O-])c2)cc1 (stereo not drawn) | n | x | n | n | x | x
CCOC(=O)c1cc(C)sc1/N=C/C1C(=O)CC(C)(C)CC1=O | n | u | n | 12.6µM | n | x
Cc1cccc(-n2c(N)cc(=O)nc2SCC(=O)Nc2ccccc2)c1 | n | n | n | n | n | n
CCCN(CCC)C(=O)CSc1nc2n[nH]c(C)c2c(=N)n1-c1ccc(OCC)cc1 | x | u | n | 3.2µM | x | n
O=C1c2ccccc2C(O)(c2ncc[nH]2)N1CCc1ccccc1 (stereo not drawn) | n | n | n | 14.1µM | n | n
C=CCn1c(Sc2ncc([N+](=O)[O-])s2)n[nH]c1=O | x | x | u | 2µM | x | x
CS(=O)(=O)c1ccc(Sc2nc3ccccc3s2)c([N+](=O)[O-])c1 | n | n | n | n | n | n
Clc1ccc2c(c1)-c1nnc(Br)n1-c1ccccc1S2 | n | -100 | u | n | 18µM | n
Nc1ccc(C(=O)Nc2ccc(Nc3ccncc3)cc2)cc1 | x | x | n | x | x | x
CCOc1ccc(OCCSc2nnnn2-c2ccccc2)cc1 | n | n | n | 14µM | n | n
Nc1nc2ccccc2n1/N=C/c1ccc(-c2ccccc2)o1 | n | n | n | n | n | n
NC(Cc1cc(I)c(Oc2cc(I)c(O)c(I)c2)c(I)c1)C(=O)O (stereo not drawn) | n | x | x | 15.8µM | n | x
CCN(CC)S(=O)(=O)c1ccc2c(c1)c(=O)c(C(=O)NCCOC)cn2C | n | u | n | n | n | n
SMILES | IMPase Li inh | PNC assembly inh | NPSR antagonist | ALDH1A1 inh | HPGD block | IMPase cell inh
CCOC(=O)N1CCN(Cc2ccc(O)c3ncccc23)CC1 | n | x | n | 25µM | x | x
COc1cc2c(=O)n(CCCC(=O)NCC3CCCO3)c(=O)n(CC(=O)c3ccc(F)cc3)c2cc1OC (stereo not drawn) | u | x | n | u | x | x
Cc1cccc(C(=O)n2c(=S)nc3cc(C)ccn32)c1 | x | x | n | u | x | x
COC(=O)C1=C(C)N(Cc2ccccc2)C(=O)N[C@H]1c1ccccc1 | n | n | n | 7.9µM! | n | x
O=C(NNC1=NCCCCC1)c1ccccc1 | n | n | n | n | 14µM | n
O=C(COC(=O)CC(c1ccccc1)c1ccccc1)NCc1ccccc1 | n | n | n | u | n | x
CC(NS(=O)(=O)c1ccc(CCC(=O)NCC2CCCO2)cc1)c1ccccc1 (stereo not drawn) | n | n | n | n | n | n
O=C(CCl)NC(=O)NC12CC3CC(CC(C3)C1)C2 | n | n | n | 7.9µM | n | x
COc1ccc(N(CC(=O)NCc2ccc(C)cc2)S(=O)(=O)c2c(C)nn(C)c2C)cc1 | n | u | n | 25µM | n | x
O=c1c(C(c2ccc(O)cc2)c2c(O)nc3n(c2=O)CCS3)c(O)nc2n1CCS2 | n | n | n | 13µM | 13µM | n
CC(C)(C)N1C(=O)c2ccc(C(=O)Nc3nccs3)cc2C1=O | n | n | n | u | n | n
O=C(Nc1nccs1)c1cc(-c2ccco2)nc2ccccc12 | n | -89 | n | u | n | x
CC(=O)c1ccc(NC(=O)C(C)Sc2nnnn2C)cc1 (stereo not drawn) | n | n | n | n | n | n
COc1ccc(C(=O)N/N=C/c2cccc3cccnc23)cc1 | n | n | n | u | n | n
Oc1ccc(/C=N/NC(=S)N2CCOCC2)cc1 | n | x | u | 14.1µM | x | x
CC1=NN(c2ccccc2)C(=O)C1C(=O)c1ccccc1 (stereo not drawn) | n | n | n | n | n | n
NNC(=O)C1CC1c1ccccc1 (stereo not drawn) | x | n | n | 4µM | x | u
Cc1ccc(N=Cc2cccc(O)c2O)c(C)c1 | n | u | n | u | 3.2µM | n
CC(C)(N=NC(C)(C)C(=N)N)C(=N)N | n | x | x | 32µM! | n | x
CS(=O)(=O)N(Cc1ccc(C(=O)NN=C2CCCC2)cc1)c1ccccc1 | n | n | n | 1.26µM | n | x
NS(=O)(=O)c1ccc(CCNC(=O)c2ccco2)cc1 | n | x | n | n | x | x
Cc1ccc(/C=C(\C#N)C(=O)Nc2cccc(Br)c2)o1 | x | x | x | x | x | n
NS(=O)(=O)c1cccc(NC(=O)c2cc3ccccc3o2)c1 | n | x | n | n | x | x
CN1CCN(C(=O)c2ccc3nc(-c4ccccc4)c(-c4ccccc4)nc3c2)CC1 | n | x | n | u | x | x
Cc1cc(OCCCC(=O)N2CCCCC2)cc(C)c1Cl | n | u | n | u | 7.94µM | n
SMILES | IMPase Li inh | PNC assembly inh | NPSR antagonist | ALDH1A1 inh | HPGD block | IMPase cell inh
O=C1CCCc2nc(N3CCN(c4ccccc4)CC3)ncc21 | 11µM | n | n | n | n | n
Cc1ccc(/C=N/N(C)C2=NS(=O)(=O)c3ccccc32)o1 | n | x | n | n | x | x
CC(C)OCCCN1CN(S(=O)(=O)c2ccc(Cl)cc2)c2nc3ccccc3nc21 | n | n | n | 28µM | n | n
CN(C)c1ccc(/C=N/n2cnn(Cc3ccccc3Cl)c2=S)cc1 | n | x | n | u | x | x
O=C(c1ccccc1F)N1CCN(c2ccc([N+](=O)[O-])c(NCC3CCCO3)c2)CC1 (stereo not drawn) | n | x | n | 11µM | x | x
COc1ccc(OC)c(Nc2nc(-c3sc(N)nc3C)cs2)c1 | n | n | n | u | n | n
CCOc1ccc(NC2=NCC(=O)N2Cc2cccs2)cc1 | n | -105 | n | u | n | n
CC(=O)c1cc(F)c(N2CCN(C(=O)C(C)(C)C)CC2)cc1C | n | n | n | 15.8µM | n | n

High-throughput results deposited in PubChem BioAssay by National Center for Advancing Translational Sciences (NCATS).
